Screens from PubChem.
Pf growth 96h: P. falciparum growth inhibition at 96 hours. actives 6.9% (n = 320,000). Potency, µM (top dose mostly 28.7 µM), without a hit: at the top dose activity change, negative = inhibition, usual class: inhibitors. AID 504834. P. falciparum luciferase reporter growth, 96 h; further: potency means the concentration at half of the fitted maximal effect; on the % scale 0 is the no-effect control and ±100 the full control effect
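P. falciparum expressing integrated firefly luciferase grown in erythrocytes (2% hematocrit, 0.05% parasitemia final) with compounds for 96 hours at 37 C, 5% CO2. Growth inhibition read as loss of luminescence after adding luciferase detection reagent.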
CHX counter: counter-screen hit for Shiga toxin inhibitors, cycloheximide; max response, %; actives 12% (n = 300,000); cell reporter, cycloheximide protein synthesis inhibition counterscreen; in the data active means max response mostly above about 13%, no sharp cut-off; inactive means mostly below about 14%; further: read at 38.3 µM for the half of the compounds with a filed dose; 0% is about no effect
Shiga toxin inh: Shiga toxin inhibition | Vero cells, Shiga toxin protein synthesis inhibition reporter | inhibition, % at 38.7 µM | actives 9.2% (n = 290,000) | AID 2315; in the data active means inhibition mostly above about 28%, no sharp cut-off; inactive means mostly below about 43%; further: 0% is about no effect
Pf growth 48h: inhibits P. falciparum growth in the first generation, 48 h; P. falciparum luciferase growth in erythrocytes, 48 h; Potency, µM (doses to about 28.7 µM), for the others: top-dose activity change, negative = inhibition, usual class: inhibitors; actives 5.9% (n = 310,000); further: potency means the concentration at half of the fitted maximal effect; on the % scale 0 is the no-effect control and ±100 the full control effect
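In quantitative HTS format, infected erythrocytes bearing luciferase-reporter parasites were treated for a single generation at 37 C. Luminescence after adding detection reagent served as the growth measure.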
Marburg entry inh: inhibitors of Marburg virus binding or cell entry. Marburg virus pseudotyped entry inhibition, cell reporter. AID 540276. actives 1.8% (n = 300,000). Potency, µM (titrated, usually from 37.8 µM), inactives show at the top dose activity change, negative = inhibition, usual class: inhibitors; calls by dose curve; tested in HEK293 cells; further: potency means the concentration at half of the fitted maximal effect; on the % scale 0 is the no-effect control and ±100 the full control effect
LASV entry inh: Lassa virus entry inhibition; Potency, µM (highest dose often 37.9 µM), for the others: at the top dose activity change, negative = inhibition, hits mostly inhibitors; Lassa virus pseudotype entry inhibition, cell reporter; actives 1.2% (n = 300,000); calls by dose curve; tested in HEK293 cells; further: potency means the concentration at half of the fitted maximal effect; on the % scale 0 is the no-effect control and ±100 the full control effect; nearly all actives have a fitted effect of over 50% in size
* hit, by the source's call; i = inactive; ? = inconclusive; · = no result given; + = active, no number; [ ] = dose if it differs, or a comment. In the library only some 19% were active in any assay of this set; here they are far more common. Unless noted, the call rests on the fitted dose curve; in most records, active means well fitted inhibition curve with a large enough effect; inconclusive means small, poorly fitted or top-dose-only effect, or another doubt; inactive means no such curve, though single readings can be large or run the other way.

SMILES | Pf growth 96h | CHX counter | Shiga toxin inh | Pf growth 48h | Marburg entry inh | LASV entry inh
O=C(/C=C/c1cccc(Cl)c1)Nc1ccncc1 | 14% | 38* | 53* | -8% | -3% | 20%
FC(F)(F)c1cc(-c2ccc3c(c2)OCO3)nc(NCc2ccco2)n1 | 3% | 17 | 2 | 17% | ? | -16%
CS(=O)(=O)c1sc(C#N)c2c1C(=O)CC(c1ccccc1)C2 (stereo not given) | ? | -5 | -7 | 12µM* | · | ·
Cc1ccc(-c2csc3ncnc(N4CCN(C(=O)c5ccccc5)CC4)c23)cc1 | · | 1 | -17 | 8.3µM* | ? | ?
COCCn1cnc2c1c(=O)n(CC(=O)NC(=O)NC(C)(C)C)c(=O)n2Cc1ccccc1 | 0.26µM* | -3 | -3 | ? | 15%[46.1 µM] | -13%[46.1 µM]
C=CCN(CC=C)CCOc1cccc2ccccc12 | 0% | -2 | 2 | -4% | ? | 3%
CN(C)c1ccc(C(C[N+](=O)[O-])c2c(N)n(C)c(=O)n(C)c2=O)c(F)c1C#N (stereo not given) | -24% | -3 | -13 | 0% | · | ·
CCOCCn1c(=O)c2c(nc3n2CCCN3CCc2ccccc2)n(C)c1=O | 15µM* | -1 | -2 | ? | · | ·
CCC(C)(C)NC(=O)C(c1ccccn1)N(C(=O)c1csnn1)C1CCCCC1 (stereo not given) | 22% | -1 | -2 | -13% | ? | -29%
CC12CCC(=O)N1c1c(sc3nc(N4CCOCC4)c4c(c13)CCCC4)C(=O)N2 (stereo not given) | · | 2 | -12 | ? | 2% | -17%
O=C(CSC1=NCCS1)N1CCc2ccccc21 | ? | 41* | 178* | 134% | -5% | ?
CCOC(=O)N1CCN(C(=O)c2cccc(N3C(=O)NC4CC3(C)Oc3ccccc34)c2)CC1 (stereo not given) | 1.9µM* | -2 | -10 | -15% | -14%[46.1 µM] | 11%[46.1 µM]
COc1cccc(NC(=O)CN(c2cccc(C(F)(F)F)c2)S(C)(=O)=O)c1 | 18% | 3 | -26 | ? | ? | ?
Cc1cc(C(=O)Nc2ccc3ccccc3c2)c(C)o1 | 22% | 32* | 96* | 293% | ? | ?
COc1ccc(OCc2cc(-c3ccc(Cl)cc3)no2)cc1 | 84% | 9 | 35 | 258% | -7%[46.1 µM] | 16%[46.1 µM]
CCCCC(=O)NCc1ccccc1Cl | 51% | 23* | 52 | 43% | ? | 16%[46.1 µM]
Cc1cc(O)c(C2=Nc3ccccc3SC(c3ccc(Cl)cc3)C2)c(=O)o1 (stereo not given) | 213% | 48* | 34* | 218% | ? | ?
COc1cc(/C=N/Nc2ccc(Cl)nn2)cc(OC)c1O | ? | 6 | 5 | -20% | · | ·
O=C(c1ccco1)N1CCN(C(c2cccs2)c2nnnn2C2CCCC2)CC1 (stereo not given) | ? | 0 | -6 | -16% | ? | 11%
COC(=O)c1cnn(-c2nc(-c3ccccc3)cs2)c1N | 76% | 42* | 40* | 85% | ? | ?
O=c1ccnc(SCCc2ccccc2)[nH]1 | 27% | 5 | 10 | -8% | · | ·
Cc1ccnc(NC(=O)c2ccc(Br)s2)c1 | 227% | 70* | 90* | 140% | · | ·
COc1ccc(/C=C/C(=O)Nc2ccc(-c3nnc4n3CCCCC4)cc2)c(OC)c1 | -20% | -2 | 10 | -11% | 8% | -2%
COc1ccc(N2CCN(C(CNS(=O)(=O)c3ccc4c(c3)OCCO4)c3ccco3)CC2)cc1 (stereo not given) | ? | 8 | 10 | ? | ? | ?
CN(Cc1nc(-c2cnccn2)no1)C1CC(C)(C)NC(C)(C)C1 | 31% | -4 | 5 | 18% | 2%[46.1 µM] | 11%
SMILES | Pf growth 96h | CHX counter | Shiga toxin inh | Pf growth 48h | Marburg entry inh | LASV entry inh
Cc1ccc2c(c1)nnn2C1CCN(CC(=O)Nc2ccccc2N2CCOCC2)CC1 | 37% | -2 | -5 | 2.1µM* | ? | -8%
O=C(CNC(=S)N(CCCN1CCOCC1)Cc1cccs1)NCc1ccccc1 | 59% | -2 | 0 | -6% | · | ·
N#Cc1c(N)nc(SCc2ccncc2)c(C#N)c1-c1cccs1 | ? | -4 | -12 | ? | ? | ?
COc1cc(OC)cc(-c2cc3nc(C)cc(N4CCN(C(=O)c5ccco5)CC4)n3n2)c1 | 1.9µM* | -4 | -20 | · | -6% | ·
O=C(CCc1nc2ccccc2c(=O)[nH]1)OCc1ccc(Cl)cc1Cl | 12% | -4 | 20 | -13% | 4% | 3%
Cc1ccc(C(=O)Nc2ccccc2C(=O)NC(CC(=O)O)C(=O)O)cc1 (stereo not given) | ? | 3 | 17 | 65% | 3% | 4%
O=C(COC(=O)c1cccs1)NC12CC3CC(CC(C3)C1)C2 | -12% | 29* | 68 | 20% | 4%[46.1 µM] | 8%[46.1 µM]
Cc1ccc(CNS(=O)(=O)c2c(C(=O)N3CCCCC3)c(C)n(C)c2C)cc1 | -13% | -2 | 3 | 16% | -2%[46.1 µM] | 24%[46.1 µM]
CCCCN(CC)S(=O)(=O)c1ccc2c(c1)CCCN2C(C)=O | 13µM* | 1 | 19 | ? | -2%[46.1 µM] | 4%
Cc1ccc(CC2CC(=O)N(c3ncccn3)C2=O)cc1 (stereo not given) | 42% | -3 | -5 | 33% | -2% | -2%
CCOc1ccc(S(=O)(=O)N2CN3CCN(C3)C2)cc1 | ? | -4 | -15 | 0% | 10% | -3%
CCc1nnc(NC(=O)C(C)C)s1 | 14% | -4 | -9 | · | -1%[46.1 µM] | -10%
Cc1cccc(OCC(=O)Nc2ccc(N3CCCC3)cc2)c1C | 28% | -4 | 20 | 10µM* | -6% | 0%
CC(C)C(=O)Nc1ccc(NC(=O)c2ccccn2)cn1 | 10% | 27* | 42* | 39% | 11µM* | ?
COc1cc(/C=N/NC(=O)c2cccnc2)cc2c1OCO2 | ? | 2 | -7 | 22% | · | ·
c1ccc(-c2ccc(-c3ccccn3)s2)nc1 | 495% | 45* | 132* | 384% | ? | ?
CCc1nc(CNC(=O)C2CCC(=O)N(Cc3ccccc3F)C2)no1 (stereo not given) | 5% | 6 | 12 | ? | · | ·
CC(C)Oc1ccc(S(=O)(=O)N2CCOCC2)cc1NC(=O)C1=NN(c2ccccc2)C(=O)CC1 | 1.7µM* | · | · | 3.7µM* | -16% | ?
Cc1ccc(C2CC(=O)C=C(O)C2)cc1 (stereo not given) | -3% | -1 | -12 | · | 2%[46.1 µM] | 4%
COc1cc(Br)c(CNc2cc(C)ccc2C)cc1OC | 15% | -2 | -4 | ? | · | ·
Cc1cc(C)nc(NC(=NCCc2c[nH]c3ccccc23)NC(=O)c2ccco2)n1 | 5.9µM* | -3 | -9 | 6.6µM* | 11µM* | ?
CC(Sc1nc2ccccc2c(=O)n1CC1CCCO1)C(=O)NC(C)c1ccccc1 (stereo not given) | -29% | · | · | ? | 7% | 13%[46.1 µM]
CCC(C)(C)n1nnnc1C(c1ccc(O)c(OC)c1)N1CCN(c2nc3ccccc3s2)CC1 (stereo not given) | 9% | 11 | 55 | ? | -8% | 16%
O=C(Nc1ccc(Nc2ccccc2)cc1)c1ccc(Cl)c([N+](=O)[O-])c1 | ? | 0 | 6 | 2% | · | ·
COCCn1c(C)cc(C(=O)CSc2nc3ccccc3s2)c1C | 7% | 80* | 20 | 49% | ? | ?
CC(/C=C/c1ccc2c(c1)OCO2)=N\NC(=O)c1ccccc1 | -15% | 41* | 152* | 26% | 8%[46.1 µM] | ·
CCN(c1ccccc1)S(=O)(=O)c1ccc(Cl)c(NC(=O)COC(=O)c2cccc(OC)c2O)c1 | -1% | -2 | -15 | 6% | -22% | -4%
CCc1ccc(NC(=O)c2cc(C)on2)cc1 | -14% | 28* | 51* | 181% | ? | -42%[14.3 µM]
